Source: PubChem BioAssay (National Center for Advancing Translational Sciences (NCATS))
HT1080 IDH1KD tx = qHTS for induction of synthetic lethality in tumor cells producing 2HG: qHTS for the HT-1080-IDH1KD cell line; actives 2% (n = 360,000); Potency, µM (titrated, usually from 46.1 µM), inactives show at the top dose activity, negative = toxicity, most hits filed as cytotoxic; AID 686971, 2013; HT-1080 IDH1 knockdown viability, ATP luminescence, 48 h;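 further: potency means the concentration at half of the fitted maximal effect; 0% = DMSO wells and -100% = cell-free medium wells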
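In this qHTS, HT-1080 cells depleted of IDH1 are exposed for 48 h at 37 °C to compound titrations. Toxicity is scored from CellTiter-Glo luminescence, with DMSO as full viability and medium alone as none.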
TDP1 cell CPT = qHTS for Inhibitors of human tyrosyl-DNA phosphodiesterase 1 (TDP1): qHTS in cells in presence of CPT; AID 686979, 2013; actives 12% (n = 420,000); Potency, µM (series often up to 46.2 µM), for inactives: at the top dose activity change, negative = growth inhibition, most hits filed as inhibitors; chicken DT40 Tdp1-/-;hTDP1 cells + 20 nM CPT, ATP luminescence, 48 h; further: potency means the concentration at half of the fitted maximal effect; nearly all actives have a fitted effect of over 55% in size
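Cell growth measured by CellTiter-Glo luminescence after a minimum 48 h, 37 C compound exposure with 20 nM CPT in Tdp1-knockout DT40 cells stably expressing hTDP1, seeded 400/well; qHTS titration format.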
IL-1B inflam inh = qHTS for Inhibitors of Inflammasome Signaling: IL-1-beta AlphaLISA Primary Screen | THP-1 LPS/ATP IL-1B secretion, AlphaLISA, 16 h; stronger effect = lower value | actives 4.7% (n = 360,000) | activity change, % at 57.5 µM; in the data active means activity change below about -50%; inconclusive means mostly about -30% to -49%
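THP-1 cells pretreated 1 hr with compounds (up to 57.5 uM final), then stimulated with LPS (250 ng/mL final) plus ATP (1.25 mM final); secreted IL-1B measured by AlphaLISA after 16 hr, decreased signal indicating inhibition.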
TDP1 cell noCPT = qHTS for Inhibitors of human tyrosyl-DNA phosphodiesterase 1 (TDP1): qHTS in cells in absence of CPT; DT40 Tdp1-/- hTDP1 cells, no CPT, ATP luminescence, 48 h; Potency, µM (top dose mostly 46.2 µM), inactives show at the top dose activity change, negative = growth inhibition, actives largely listed as inhibitors; actives 15% (n = 420,000); further: potency means the concentration at half of the fitted maximal effect; nearly all actives have a fitted effect of over 55% in size
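Growth kinetics read by CellTiter-Glo luminescence after ≥48 hr at 37 °C. Cells: DT40 Tdp1-/- stably carrying human TDP1, 400 per well, compound exposure in the absence of CPT (DMSO vehicle).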
HT1080-NT tox = qHTS for induction of synthetic lethality in tumor cells producing 2HG: qHTS for the HT-1080-NT fibrosarcoma cell line; HT-1080-NT fibrosarcoma viability, CellTiter-Glo ATP luminescence, 48 h; Potency, µM (titrated, usually from 46.1 µM), for inactives: top-dose activity, negative = less viability, most hits filed as cytotoxic; actives 1.6% (n = 360,000); AID 686970, 2013;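 further: NT is the 2HG producing partner of a matched IDH1 knockdown line; potency means the concentration at half of the fitted maximal effect; 0% = DMSO-treated cells and -100% = media-only wells without cells; nearly all actives have a fitted effect of over 55% in size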
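A 48-hour cytotoxicity screen used HT-1080-NT cells plated 2 hours before compound delivery. ATP-based CellTiter-Glo luminescence measured viability, normalized to DMSO and no-cell controls.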
ALOX12 inh = Primary qHTS assay for inhibitors of human arachidonate 12S-lipoxygenase (ALOX12): Round 2 | purified 12hLO, xylenol orange hydroperoxide absorbance | actives 1.1% (n = 580,000) | Potency, µM (series often up to 108 µM), for inactives: at the top dose activity change, negative = inhibition, most hits filed as inhibitors; further: potency means the concentration at half of the fitted maximal effect
Target sequence (P18054 whole entry, looked up): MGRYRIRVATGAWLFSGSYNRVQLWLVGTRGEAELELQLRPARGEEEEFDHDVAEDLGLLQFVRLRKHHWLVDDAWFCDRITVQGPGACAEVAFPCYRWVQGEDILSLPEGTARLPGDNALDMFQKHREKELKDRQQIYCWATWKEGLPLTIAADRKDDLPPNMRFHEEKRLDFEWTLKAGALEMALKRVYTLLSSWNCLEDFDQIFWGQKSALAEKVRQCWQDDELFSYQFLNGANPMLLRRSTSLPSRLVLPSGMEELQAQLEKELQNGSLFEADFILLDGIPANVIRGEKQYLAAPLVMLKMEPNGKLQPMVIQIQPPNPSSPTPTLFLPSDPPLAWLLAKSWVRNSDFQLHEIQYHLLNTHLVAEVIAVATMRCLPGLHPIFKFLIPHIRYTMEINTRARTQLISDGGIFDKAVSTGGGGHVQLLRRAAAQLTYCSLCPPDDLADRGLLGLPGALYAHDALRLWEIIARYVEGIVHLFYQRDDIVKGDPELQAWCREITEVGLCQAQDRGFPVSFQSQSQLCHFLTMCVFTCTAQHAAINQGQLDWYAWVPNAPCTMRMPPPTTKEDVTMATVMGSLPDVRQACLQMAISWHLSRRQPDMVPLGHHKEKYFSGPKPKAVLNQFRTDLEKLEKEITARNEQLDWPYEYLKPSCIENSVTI
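Purified human 12hLO at 150 nM in 25 mM Hepes, 0.01% Triton X-100, pH 7.0, preincubated 15 min at room temperature with compound. Reaction started with 40 uM arachidonic acid, 30 min at room temperature. Hydroperoxide measured by Fe-xylenol orange, 573/405 nm absorbance ratio.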
The depositor's hits bear a star; i = inactive; ? = inconclusive; nt = not tested or not shown; [ ] = remark or other dose. Shown is part of a subset that was picked to be rich in hits. Unless noted, the call rests on the fitted dose curve; in most records, active means well fitted curve in the direction sought with a large enough effect; inconclusive means small, poorly fitted or top-dose-only effect, or another doubt; inactive means no such curve, though single readings can be large; an effect the other way counts as inactive or inconclusive. Unless noted, on the % scale 0 is the no-effect control and ±100 the full control effect.

SMILES | HT1080 IDH1KD tx | TDP1 cell CPT | IL-1B inflam inh | TDP1 cell noCPT | HT1080-NT tox | ALOX12 inh
Cn1c2ccccc2c2nnc(SCC(=O)Nc3cccc(C(=O)O)c3)nc21 | 3% | -8% | 11 | -5% | -2% | 0%
Fc1ccc(NC(=S)Nc2ccc(Cl)cc2Cl)cc1 | -2% | ? | -87* | 26µM* | -1% | ?
Cc1ccc2c(c1)cc(CN(Cc1ccc3c(c1)OCO3)S(=O)(=O)c1ccccc1)c1nnnn12 | 7% | ? | 14 | 21µM* | 6% | 22%
C=CCN1C(=O)c2n[nH]c(C(C)C)c2C1c1ccccc1 (stereo not given) | nt | nt | nt | nt | nt | -11%
C[C@@H](C(=O)NCCc1c[nH]c2ccccc12)[C@H]1C[C@]1(C)[C@H](NC(=O)OCc1ccccc1)c1ccccc1 | -14% | 6.5µM* | -23 | 16µM* | -10% | ?
COC(=O)c1ccccc1NC(=O)N1CCc2c(sc3c2CCCC3)C1c1ccc(F)cc1 (stereo not given) | nt | -27% | nt | -29% | nt | -5%
CCCN1C=CC(=CC=C(C#N)C#N)C=C1 | 2% | 0% | nt | -22% | -2% | -1%
CCCCCCC1(C)NC(=S)N(c2ccccc2)N1 (stereo not given) | ? | -27% | 26 | ? | -56% | ?
Cc1cc(CN(C)C(=O)c2ccc3nc(Cc4ccccc4F)oc3c2)on1 | -4% | ? | -81* | ? | -6% | 79%
C[C@H](CO)N1C[C@H](C)[C@@H](CN(C)C(=O)Nc2ccc(C(F)(F)F)cc2)Oc2c(NC(=O)Cc3ccccc3)cccc2C1=O | -9% | -21% | ? | -24% | -4% | 0%
O=C(Oc1ccc([N+](=O)[O-])cc1)c1cccnc1 | 0% | 4% | -4 | -20% | 1% | -13%
CC1=C(C(=O)OCCCCCl)C(c2cc3c(cc2Br)OCO3)NC(=O)N1 (stereo not given) | -9% | -27% | -18 | ? | -16% | -5%
CCC(=O)NC(c1ccco1)c1cc(Cl)c2cccnc2c1OC (stereo not given) | nt | nt | nt | nt | nt | -14%
O=[N+]([O-])c1ccc(NC(c2ccccc2)c2ccc3cccnc3c2O)cc1 (stereo not given) | ? | 3.3µM* | 73 | 4.6µM* | ? | ?
CCc1ccc(-c2cc(C)no2)cc1S(=O)(=O)NCCN1CCC(C)CC1 | -23% | ? | ? | ? | -28% | -2%
CN1C(=O)[C@H]2CN(Cc3ccc(F)c(Br)c3)C[C@H]2C1=O | nt | nt | nt | nt | nt | 48%
O=C(NCc1ccccc1Cl)c1ccccc1NC(=O)c1nsc2ccccc12 | nt | ? | nt | 16µM* | nt | -13%
CC(O)c1nc2ccccc2n1CCCc1ccccc1 (stereo not given) | -4% | 18µM* | -8 | -25% | -24% | 8%
Cc1ccc(S(=O)(=O)N2CCOC2CNC(=O)C(=O)NCc2ccc(Cl)cc2)cc1 (stereo not given) | -4% | ? | 0 | 21µM* | -5% | -16%
CCn1c(O)c(N=NC(=O)c2cccs2)c2ccccc21 | 10% | 23µM* | 29 | 15µM* | 14% | 32%
NNC(=O)c1[nH]c2ccccc2c1-c1ccccc1 | 1.3µM* | ? | 24 | 15µM* | ? | 0%
Cc1cc(C)n2nc(C(=O)N/N=C/c3ccccc3Cl)nc2n1 | -3% | 19% | -9 | -27% | 1% | -4%
OC[C@H]1O[C@@H](c2nc(-c3ccccc3Br)no2)[C@H](O)[C@@H]1O | 15µM* | 0.52µM* | 0 | 6.5µM* | 10µM* | 9%
CCOC(=O)c1ccc(NC(=O)c2cc3c(n(-c4ccc(C)cc4)c2=O)CC(C)(C)CC3=O)cc1 | nt | -5% | nt | ? | nt | 0%
COC(=O)c1cc(NC(=O)CCC2CCCCC2)cc(C(=O)OC)c1 | nt | nt | nt | nt | nt | -20%
SMILES | HT1080 IDH1KD tx | TDP1 cell CPT | IL-1B inflam inh | TDP1 cell noCPT | HT1080-NT tox | ALOX12 inh
O=C(c1ccccc1)N1CCNc2cnc(Nc3cccc(F)c3)nc2C1 | nt | nt | nt | nt | nt | -14%[176 µM]
Cc1cc(C)c(NC(=O)CSc2nc3ccccc3c3nc(CCn4cncc4C)nn23)c(C)c1 | nt | 13µM* | nt | 15µM* | nt | 1%
COc1cc(/C=C2\SC(c3ccccc3)=NC2=O)cc(Cl)c1O | 15% | 21µM* | 35 | ? | 3% | 8.9µM*
COCCN1C(=O)C(CC(=O)Nc2ccc(C(C)=O)cc2)SC1=Nc1ccccc1 (stereo not given) | -10% | 16µM* | 15 | ? | -17% | -1%
CC(C)n1c(N2CCN(CC(=O)NCc3cccs3)CC2)nc2ccccc21 | 8% | ? | -9 | ? | 3% | 1%
CNC(=S)N(Cc1cc2cc(C)ccc2n2nnnc12)CC(C)(C)CN(C)C | 9% | -9% | 6 | 2% | 8% | 6%
Cc1c(C(=O)Nc2ccc(C(C)C)cc2)sc2nc[nH]c(=O)c12 | nt | 21µM* | nt | 18µM* | nt | ?
CCOc1cc(/C=N/NC(N)=O)cc(Br)c1OCC(=O)Nc1ccccc1C | -25% | ? | 2 | ? | -22% | 0%
COc1ccc(/C=C2\CCc3ccccc3C2=O)cc1O | 4.1µM* | 0.52µM* | 10 | 0.82µM* | 2.3µM* | ?
C#Cc1cccc(Nc2nc(NC(C)C)nc3ccsc23)c1 | 21µM* | ? | -24 | 21µM* | ? | ?
CC(C)(C)C1CCc2c(sc(NC(=O)C3CCCO3)c2C(N)=O)C1 (stereo not given) | ? | ? | -9 | 18µM* | ? | -5%
Cn1c(=O)c2c(nc(Oc3ccc4c(c3)OCO4)n2Cc2cccc(F)c2)n(C)c1=O | nt | nt | nt | nt | nt | 10%
CCNC(=O)NC(=O)COc1ccc(C(=O)c2ccc(F)cc2)cc1 | nt | nt | nt | nt | nt | -26%
COc1ccc(-c2cccc(CCC(=O)N3CCN(c4cc(C)ccc4C)CC3)c2)cc1 | -1% | ? | 4 | ? | -4% | -5%
O=C(N/N=C/c1cccnc1)c1cccc(NC(=O)c2ccc(Cl)cc2)c1 | -9% | -2% | 11 | -4% | 0% | nt
CC(C)NC(=S)N/N=C1\CC2CC=CC12 (stereo not given) | nt | nt | nt | nt | nt | -22%
C#CCOCCOCCOCCNc1nc(N2CCN(C(=O)CCCCCCCCCCNC(=O)[C@@H](CCC(=O)O)n3cc(CCCCCN)nn3)CC2)nc(N2CCN(C(=O)CCCCCCCCCCNC(=O)[C@H]([C@@H](C)CC)n3cc(CCCCCN)nn3)CC2)n1 | -3% | -6% | -95* | ? | -18% | nt
